PubChem BioAssay (EPA / NIEHS)
Calls of active or inactive are those of the source. How the source made its calls: active means hit-call score of the fitted dose curve at least 0.9, where 1 is the maximum; inactive means score below 0.9.

Assays:
[1] = ATG_GLI_CIS: Attagene CIS-FACTORIAL HepG2 Assay for human Zinc Finger Protein GLI1 (AID 2282945); conditions: HepG2, Attagene cis-factorial reporter mRNA, GLI element; actives raise or lower the signal
Outline: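 Transiently transfected HepG2 cells report endogenous transcription factor activity via cis-element-driven reporter units. After 24 h compound exposure, reporter mRNA was measured by RT-PCR with capillary electrophoresis; bidirectional fitting against DMSO baseline.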

[2] = target: Bile acid receptor (Homo sapiens) (UniProt Q96RI1); assay: ATG_IR1_CIS: Attagene CIS-FACTORIAL HepG2 Assay for human Nuclear Receptor Subfamily 1 Group H Member 4 (NR1H4), IR1 submotif (AID 2282946); conditions: IR1 reporter transcription, actives raise or lower the signal
Chain of Bile acid receptor (Homo sapiens) (Q96RI1 whole entry, looked up): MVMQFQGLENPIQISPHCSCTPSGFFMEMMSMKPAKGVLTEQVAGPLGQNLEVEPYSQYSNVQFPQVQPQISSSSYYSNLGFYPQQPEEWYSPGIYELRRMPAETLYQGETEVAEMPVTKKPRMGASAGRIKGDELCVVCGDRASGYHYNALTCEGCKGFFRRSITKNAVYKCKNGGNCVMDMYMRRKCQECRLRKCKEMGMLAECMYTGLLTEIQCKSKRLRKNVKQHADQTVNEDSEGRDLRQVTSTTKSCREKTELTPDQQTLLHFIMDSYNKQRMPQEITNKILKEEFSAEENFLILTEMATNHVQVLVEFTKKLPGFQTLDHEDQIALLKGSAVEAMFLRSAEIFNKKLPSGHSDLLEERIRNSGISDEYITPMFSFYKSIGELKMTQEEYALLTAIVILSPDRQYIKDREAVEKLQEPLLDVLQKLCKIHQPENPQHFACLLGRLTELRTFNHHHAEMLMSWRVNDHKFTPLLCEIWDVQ
Outline: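 HepG2 cells transiently transfected with multiple cis-promoter-driven reporter units to measure endogenous transcription factor activity; 24 h exposure. Reporter mRNA read by RT-PCR, FAM labelling, HpaI digestion and capillary electrophoresis. Bidirectional fit versus DMSO.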

[3] = ATG_GRE_CIS: Attagene CIS-FACTORIAL HepG2 Assay for human Glucocorticoid Response Elements (GRE) (AID 2282947); conditions: HepG2 GRE cis-reporter, Attagene multiplex mRNA; actives raise or lower the signal
Outline: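 Endogenous transcription factor activity is read through cis-element reporter constructs transiently transfected into HepG2 cells. After 24 h treatment, labelled RT-PCR products are resolved by capillary electrophoresis; DMSO sets baseline for bidirectional curve fitting.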

[4] = ATG_M_32_CIS: Attagene CIS-FACTORIAL HepG2 Assay for M32 Transcription Factor (Internal Marker) (AID 2282949); conditions: HepG2 Attagene cis-factorial M32 reporter, mRNA; actives raise or lower the signal;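 further: background control marker of the multiplexed CIS panel rather than a real target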
Outline: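 Internal background marker read-out: RT-PCR/capillary electrophoresis fluorescence of reporter transcripts from transiently transfected HepG2 cells after 24 h chemical exposure. Activity fitted bidirectionally relative to DMSO negative control.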

[5] = ATG_M_06_CIS: Attagene CIS-FACTORIAL HepG2 Assay for M06 Transcription Factor (Internal Marker) (AID 2282950); conditions: HepG2 Attagene CIS-FACTORIAL M06 internal marker reporter; actives raise or lower the signal
Outline: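 Terse: HepG2, transient MRTU transfection (FuGene 6), 24 h dosing; total RNA, oligo(dT) RT, PCR, FAM label, HpaI cut, capillary electrophoresis; bidirectional fit vs DMSO baseline; background-control endpoint.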

[6] = target: Hypoxia-inducible factor 1-alpha (Homo sapiens) (UniProt Q16665); assay: ATG_HIF1a_CIS: Attagene CIS-FACTORIAL HepG2 Assay for human Hypoxia Inducible Factor 1 (HIF1A) (AID 2282951); conditions: HepG2 Attagene cis-factorial HIF1a reporter transcription; actives raise or lower the signal
Chain of Hypoxia-inducible factor 1-alpha (Homo sapiens) (Q16665 whole entry, looked up): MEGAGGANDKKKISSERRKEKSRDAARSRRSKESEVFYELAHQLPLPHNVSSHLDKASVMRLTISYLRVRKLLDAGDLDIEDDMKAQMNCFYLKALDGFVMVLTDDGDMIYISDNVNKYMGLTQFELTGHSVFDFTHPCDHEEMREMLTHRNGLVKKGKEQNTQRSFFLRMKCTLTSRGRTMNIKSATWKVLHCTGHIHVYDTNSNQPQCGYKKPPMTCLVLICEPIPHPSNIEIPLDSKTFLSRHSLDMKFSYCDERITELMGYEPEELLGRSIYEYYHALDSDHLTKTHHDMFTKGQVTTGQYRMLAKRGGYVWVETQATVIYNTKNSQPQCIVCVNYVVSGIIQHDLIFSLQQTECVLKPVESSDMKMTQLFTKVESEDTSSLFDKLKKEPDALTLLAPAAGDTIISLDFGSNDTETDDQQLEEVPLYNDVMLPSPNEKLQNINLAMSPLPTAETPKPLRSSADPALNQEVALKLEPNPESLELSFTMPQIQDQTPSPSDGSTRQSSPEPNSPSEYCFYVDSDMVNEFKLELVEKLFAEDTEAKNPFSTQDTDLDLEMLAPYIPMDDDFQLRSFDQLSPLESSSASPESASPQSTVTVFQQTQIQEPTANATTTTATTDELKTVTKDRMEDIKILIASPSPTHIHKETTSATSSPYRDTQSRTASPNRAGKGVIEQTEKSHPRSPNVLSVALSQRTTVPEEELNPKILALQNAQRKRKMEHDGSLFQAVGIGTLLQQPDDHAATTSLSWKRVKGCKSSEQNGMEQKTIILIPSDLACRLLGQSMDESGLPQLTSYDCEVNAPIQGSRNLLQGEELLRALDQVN
Outline: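 HepG2, transient cis-reporter library, 24 h dosing. RNA → RT (oligo dT) → PCR → 6-FAM primer extension → HpaI → CE. Bidirectional curve fit vs DMSO.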

[7] = target: Hepatocyte nuclear factor 6 (Homo sapiens) (UniProt Q9UBC0); assay: ATG_HNF6_CIS: Attagene CIS-FACTORIAL HepG2 Assay for human Hepatocyte Nuclear Factor 6 (HNF6) (AID 2282952); conditions: HepG2 Attagene cis-factorial HNF6 reporter transcription; actives raise or lower the signal
Chain of Hepatocyte nuclear factor 6 (Homo sapiens) (Q9UBC0 whole entry, looked up, the tested form may be a part): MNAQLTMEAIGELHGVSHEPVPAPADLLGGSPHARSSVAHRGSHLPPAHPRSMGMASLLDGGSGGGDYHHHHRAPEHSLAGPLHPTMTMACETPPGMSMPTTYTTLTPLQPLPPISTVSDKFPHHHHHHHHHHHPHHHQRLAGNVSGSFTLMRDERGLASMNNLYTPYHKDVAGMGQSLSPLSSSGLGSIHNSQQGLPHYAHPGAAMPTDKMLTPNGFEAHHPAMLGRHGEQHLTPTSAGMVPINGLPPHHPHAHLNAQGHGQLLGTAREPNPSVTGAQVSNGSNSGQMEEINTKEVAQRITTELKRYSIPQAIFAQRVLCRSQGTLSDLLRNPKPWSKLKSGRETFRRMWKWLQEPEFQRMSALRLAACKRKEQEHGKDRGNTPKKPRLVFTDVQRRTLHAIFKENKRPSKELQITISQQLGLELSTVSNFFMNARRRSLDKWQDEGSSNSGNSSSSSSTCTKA
Outline: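 Reporter mRNA induction or loss in HepG2 after 24 h exposure; transient cis-MRTU transfection; fragments quantified by capillary electrophoresis; bidirectional analysis, DMSO as negative control.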

[8] = target: Heat shock factor protein 1 (Homo sapiens) (UniProt Q00613); assay: ATG_HSE_CIS: Attagene CIS-FACTORIAL HepG2 Assay for human Heat Shock Transcription Factor 1 (HSE) (AID 2282953); conditions: HepG2 HSE cis-reporter, Attagene RNA transcription; actives raise or lower the signal
Chain of Heat shock factor protein 1 (Homo sapiens) (Q00613 whole entry, looked up, the tested form may be a part): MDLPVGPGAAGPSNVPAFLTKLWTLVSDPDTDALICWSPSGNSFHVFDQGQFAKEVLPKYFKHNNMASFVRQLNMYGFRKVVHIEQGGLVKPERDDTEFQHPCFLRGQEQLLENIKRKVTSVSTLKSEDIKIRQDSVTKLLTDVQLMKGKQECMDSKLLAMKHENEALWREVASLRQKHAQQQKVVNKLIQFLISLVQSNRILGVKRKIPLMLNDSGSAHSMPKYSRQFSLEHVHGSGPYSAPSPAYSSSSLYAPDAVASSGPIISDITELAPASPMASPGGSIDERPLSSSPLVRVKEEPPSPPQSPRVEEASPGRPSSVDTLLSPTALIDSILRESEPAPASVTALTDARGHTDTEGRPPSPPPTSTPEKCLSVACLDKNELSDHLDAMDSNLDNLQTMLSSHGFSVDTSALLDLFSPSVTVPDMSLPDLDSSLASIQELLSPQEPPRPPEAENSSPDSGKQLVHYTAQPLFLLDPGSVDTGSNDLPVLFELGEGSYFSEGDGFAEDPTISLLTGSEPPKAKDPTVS
Outline: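 Read-out: fluorescence of reporter-specific RT-PCR fragments separated by capillary electrophoresis. HepG2 carrying transfected cis-element reporter units; 24 h dosing; activity fitted in both directions relative to DMSO baseline.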

[9] = ATG_MRE_CIS: Attagene CIS-FACTORIAL HepG2 Assay for human Metal Responsive Element (MRE) (AID 2282954); conditions: HepG2 MRE cis-reporter transcription, Attagene multiplex; actives raise or lower the signal
Outline: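 Fluorescent reporter fragments separated by capillary electrophoresis give mRNA induction for the MRE unit after 24 h treatment of transfected HepG2 cells. Endogenous transcription-factor activity is read; DMSO serves as negative control and baseline.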

[10] = ATG_ISRE_CIS: Attagene CIS-FACTORIAL HepG2 Assay for human Interferon Regulatory Factor 1 (IRF1) binding to an Interferon-Stimulated Response Element (ISRE) (AID 2282948); conditions: HepG2 ISRE cis-reporter (Attagene), mRNA transcription readout; actives raise or lower the signal
Outline: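 Cell-based cis-reporter assay; HepG2; 24 h exposure; reporter mRNA by RT-PCR plus capillary electrophoresis fluorescence; activity in either direction scored relative to DMSO.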

Measured: AC50

O=C(c1ccccc1)c1ccc(Cl)cc1
active: [8] 153 µM | [9] 57.5 µM
not listed: [10]
inactive: all other assays above

Nc1cccnc1N
not listed: [10]
inactive: all other assays above

O=S(=O)(O)CCC(F)(F)C(F)(F)C(F)(F)C(F)(F)F
not listed: [10]
inactive: all other assays above

CNS(=O)(=O)C(F)(F)C(F)(F)C(F)(F)C(F)(F)C(F)(F)C(F)(F)C(F)(F)C(F)(F)F
active: [6] 24.4 µM
inactive: all other assays above

O=C=NCc1cccc(CN=C=O)c1
inactive: all assays above

O=c1cccc[nH]1
inactive: all assays above

CO[Si](C)(CCC(F)(F)C(F)(F)C(F)(F)C(F)(F)C(F)(F)C(F)(F)F)OC
inactive: all assays above

CC1=CC2C3C=CC(C3)C2C1C (centres undefined)
active: [9] 65.8 µM
not listed: [10]
inactive: all other assays above

C#CC(O)CCC (centres undefined)
not listed: [2]
inactive: all other assays above

CC(O)C#CC(C)O (centres undefined)
inactive: [3] | [4] | [5] | [6]
active: [1] 142 µM | [10] 99.5 µM | [7] 70.5 µM | [8] 78.2 µM | [9] 57.2 µM

COc1ccccc1C=O
active: [6] 27.7 µM
not listed: [2]
inactive: all other assays above

NS(=O)(=O)C(F)(F)C(F)(F)C(F)(F)C(F)(F)C(F)(F)C(F)(F)F
active: [9] 59 µM
not listed: [2]
inactive: all other assays above

Cc1cc(C)c(O)c(C(C)(C)C)c1
not listed: [2]
inactive: all other assays above

CSc1ccc(Cl)cc1
not listed: [10]
inactive: all other assays above

NC(=O)C(F)(F)C(F)(F)C(F)(F)C(F)F
not listed: [2]
inactive: all other assays above

Cc1ccc([N+](=O)[O-])c(C)c1
not listed: [2] | [10]
inactive: all other assays above

CCC(C)CO (centres undefined)
not listed: [2]
inactive: all other assays above

C[C@]12CC[C@H]3C(=CCc4cc(O)ccc43)[C@@H]1CCC2=O
not listed: [10]
inactive: all other assays above

Nc1cc([N+](=O)[O-])cc(Cl)c1O
not listed: [2] | [10]
inactive: all other assays above

c1ccc(C[P+](c2ccccc2)(c2ccccc2)c2ccccc2)cc1
active: [10] 31.3 µM | [9] 59.4 µM
not listed: [2]
inactive: all other assays above

CCCC(=O)OCC(COC(=O)CCC)OC(=O)CCC
active: [10] 53 µM
not listed: [2]
inactive: all other assays above

CCN(CC)c1ccc(C=O)cc1
not listed: [2]
inactive: all other assays above

C=CC(=O)OCC(F)(F)C(F)(F)C(F)(F)C(F)(F)C(F)(F)C(F)(F)C(F)(F)C(F)F
active: [10] 150 µM | [8] 218 µM | [9] 231 µM
not listed: [1]
inactive: all other assays above
